In the supplement of paper PMC10338343:
± gives the standard deviation.

Columns and labels:
[1] = system: MILI (PIWIL2) piRISC loaded with L1MC piRNA (26 nt); experiment: pre-steady-state target cleavage rate (min^-1); guide: L1MC piRNA 5'p-UAACUAAAUACUAUGCAAGCUGUAGG; higher = faster piRNA-guided slicing of the target; details: auxiliary factor: 500 nM mouse GTSF1
Procedure, shortened: (§1)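 The pre-steady-state cleavage rate came from a burst-and-steady-state fit to pooled data from three Cleave-'n-Seq trials, in which uncleaved targets were sequenced and normalised to depth and to weakly complementary targets. Each reaction held 0.1 nM transcribed, DNA-blocked target RNA library and 1 nM active affinity-purified piRISC carrying one synthetic guide, with or without 500 nM GTSF1 partner protein, in HEPES–potassium acetate buffer at 33 °C for 0–8 or 0–960 min. k3 was capped at 0.0001 min^-1.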

[2] = system: EfPiwi piRISC loaded with L1MC piRNA (26 nt); experiment: pre-steady-state target cleavage rate (min^-1); auxiliary factor: 500 nM Ephydatia muelleri Gtsf1; guide: L1MC piRNA 5'p-UAACUAAAUACUAUGCAAGCUGUAGG; MIWI and MILI are mouse PIWI proteins and EfPiwi is from a freshwater sponge; tags in brackets are library labels; higher = faster piRNA-guided slicing of the target
Procedure, shortened: as §1

Sequence	pre-steady-state target cleavage rate [1]	pre-steady-state target cleavage rate [2]
UCCUGCUACAGCUUGCAUAGUAUUUUCUUA	0.0484 ± 0.01	0.00359 ± 0.002
UCCUGCUACUGCUUGCAUAGUAUUUACAAA	0.0206 ± 0.0071	0.00262 ± 0.0024
UCCUGGAUGUGCUUGCAUAUUAUUUAGUUA	0.0346 ± 0.0073	0.00647 ± 0.0022
UCCUGGAACAGCUAGCAUAGUAUUUAGAUA	0.118 ± 0.02	0.0041 ± 0.0023
UCCUCCUAGAGCUUGCAUAGAAUUUAGUUA	0.0513 ± 0.0099	0.00468 ± 0.0013
UCCUGGAUCAGCUUGCAUAGUAUUUGUUA	0.145 ± 0.023	0.00326 ± 0.0029
UCCUGCUACAGCUUGCUUAGUAUUUAGAUA	0.0729 ± 0.015	0.00495 ± 0.0028
UCCUGCUACAGCAUGCAUAGUAUUUACUUA	0.261 ± 0.041	0.0037 ± 0.0024
UCCUCCUACAGCUUGCUUAGUAUUUACAAA	0.0922 ± 0.021	0.00329 ± 0.003
UCCUCCUACAGCUUGCAUAGUAUAAAGUAA	0.0819 ± 0.019	0.0031 ± 0.0024
UCCUGGAUCAGCUUGCAUAGUAUUUAGCUUA	0.149 ± 0.021	0.0068 ± 0.0026
UCCUGCUACAGCUUGCAAUAGUAUUUAGUUA	0.0355 ± 0.0093	0.006 ± 0.0018
UCCUGGAUGAGCUUGCAUAGUAGUUAGUUA	0.158 ± 0.026	0.00781 ± 0.0027
UCCUGCUACUCCUUGCAUAGUAUUUAGAAA	0.0806 ± 0.019	0.00264 ± 0.002
UCCUGCUUGUGCUUGCAUAGUAUUUAGUAA	0.0582 ± 0.015	0.00475 ± 0.0026
UCCUGGAACAGCUUGCAUAGUAUAUUGUUA	0.153 ± 0.029	0.00533 ± 0.0022
UCCUGCUACAGCUUGCAUUGUAUUAAGUUA	0.215 ± 0.03	0.00572 ± 0.0028
UCCUCCUACACCUUGCAUAGUAUUUAGAUA	0.161 ± 0.044	0.004 ± 0.0023
UCCUCCUAGAGCUUGCAUAGUAUUUACUUA	0.146 ± 0.03	0.00356 ± 0.0033
UCCUGGAUCAGCUUGCUUAGUUUUUAGUUA	0.0369 ± 0.011	0.00518 ± 0.0042

Sequence	pre-steady-state target cleavage rate [1]	pre-steady-state target cleavage rate [2]
UCCUGCUACAGCAUGCAUAGAAUUUAGUUA	0.0922 ± 0.021	0.00243 ± 0.002
UCCUGGAACAGCUUGCAUACUAAUUAGUUA	0.0355 ± 0.0087	0.00305 ± 0.0029
UCCUGCAACAGCUUGCAUAGUAUUUUCAAA	0.104 ± 0.027	0.00269 ± 0.0017
UCCUGCUACAGCUUGCAUAGUAUUUUGAUA	0.142 ± 0.037	0.00307 ± 0.0023
UCCUCCUAGUGCUUGCAUAGUAUUUACAAA	0.0188 ± 0.0067	0.00293 ± 0.0029
UCCUGGAUGAGCUUGCAAAGUAUUUAGAAA	0.0447 ± 0.013	0.00395 ± 0.0031
UCCUGGAUCAGCUUGCAUAGUAUUUUGAAA	0.108 ± 0.027	0.00318 ± 0.0016
UCCUGGUACAGCUUGCAUAGUAUUAAGUAA	0.128 ± 0.035	0.0031 ± 0.0028
UCCUGGAUGAGCUUGCAAAGUAAUUAGUUA	0.0348 ± 0.0091	0.00431 ± 0.0022
UCCUGGAACAGGAUGCAUAGUAUUUAGAAA	0.0732 ± 0.017	0.00257 ± 0.0016
UCCUGGAACAGCUUGCAUAGAAUUUAGUAA	0.0627 ± 0.014	0.00292 ± 0.002
UCCUGGAUCAGCUUGCUAUAGUAUUUAGUUA	0.0101 ± 0.0052	0.00528 ± 0.0019
UCCUCCUACAGCUUGCAUAGUAUUUUCAUA	0.091 ± 0.02	0.00665 ± 0.0037
UCCUCCUACAGCUUGCAUAGUAUUUACAUA	0.177 ± 0.041	0.00441 ± 0.0028
UCCUGCUACAGCUAGCAUAGUAUUUACUUA	0.351 ± 0.051	0.00364 ± 0.0025
UCCUCCUACAGGUUGCAUAGUAUUUAGAUA	0.123 ± 0.017	0.00362 ± 0.00095
UCCUCCUACAGCUUCCAUAGUAUUUACUUA	0.0137 ± 0.0064	0.00277 ± 0.0024
UCCUGCUACAGCUUGCAUAGAUUUUACAAA	0.00852 ± 0.0044	0.00292 ± 0.0018
UCCUGGUACUGCUUGCAUAGUAUAUAGUUA	0.168 ± 0.044	0.01 ± 0.0048
UCCUGCUACAGCUUGCAUAGUUUUAAGUUA	0.0676 ± 0.015	0.00341 ± 0.0017

Sequence	pre-steady-state target cleavage rate [1]	pre-steady-state target cleavage rate [2]
UCCUCCUACAGCUUGCAGUAGUAUUUAGUUA	0.0101 ± 0.0053	0.00539 ± 0.0033
UCCUCGAUCAGCUUGCAUAGUAUUUACAAA	0.135 ± 0.026	0.00554 ± 0.003
UCCUGGAACAGCUUGCAUAGUAUUAUGAAA	0.0563 ± 0.02	0.00336 ± 0.0021
UCCUGGAUCAGCUUGCAUAGUAUUGAGUUA	0.227 ± 0.039	0.00662 ± 0.0024
UCCUCCAACAGCUUCCAUAGUAUUUAGUUA	0.0545 ± 0.017	0.00439 ± 0.0021
UCCUGGAACAGCUUGCAAAGUAUUUAGAAA	0.166 ± 0.038	0.00418 ± 0.002
UCCUGCUACAGCUUGCAUAGUUUUUUCAAA	0.0433 ± 0.014	0.00248 ± 0.0022
UCCUCCUACAGCUUGCAUAGUAUAAUGAAA	0.0878 ± 0.019	0.00235 ± 0.0022
UCCUGGUACAGCUUGCAUAGUAUUGAGUUA	0.155 ± 0.032	0.00418 ± 0.0024
UCCUCCUACAGCUUGCAUAGAUUUUAGAAA	0.0147 ± 0.0053	0.00312 ± 0.0024
UCCUGCUACAGGAUGCAUAGUAUUUAGAAA	0.0163 ± 0.0074	0.00248 ± 0.0014
UCCUGCUACAGCUUGCAAAGUAUAUAGUUA	0.0886 ± 0.016	0.00379 ± 0.0026
UCCUGCUACAGCUUGCAUAGUAUAUAGAAA	0.0314 ± 0.01	0.00298 ± 0.0025
UCCUGGAAGAGCUUCCAUAGUAUUUAGUUA	0.297 ± 0.085	0.00329 ± 0.0011
UCCUCCUAGUGCUUGCAUAGUAUUUAGUAA	0.114 ± 0.019	0.00468 ± 0.002
UCCUGGAUCAGCUUGCAUAGUAUUUACAUA	0.0335 ± 0.0081	0.00271 ± 0.0021
UCCUGGAUCAGCUUGCAUACUAUUUACUUA	0.0867 ± 0.02	0.00362 ± 0.0032
UCCUGCUACAGCUUGCAUAGUAUUUAGAUUA	0.135 ± 0.023	0.00658 ± 0.0023
UCCUGGAUGUGCUUGACAUAGUAUUUAGUUA	0.0338 ± 0.009	0.0797 ± 0.03
UCCUGGAUCAGCUUGCAUACUAUUUAGUAA	0.0386 ± 0.0077	0.00398 ± 0.0023
